Only some compounds are listed: those with a hit (about 4% of all), similar ones and a draw of the others.
TROY NFkB inh – inhibitors of TROY-driven NF-kB signaling, primary screen, Q293 LMP1-TROYcd cells, NF-kB luciferase, uHTS; Q293 LMP1-TROYcd NF-kB luciferase reporter, 4 h; AID 1347056, 2019; 360,000 tested, 0.98% active; inhibition, % at 10 µM;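 active means compounds whose plate-normalised and pattern-corrected inhibition of the luciferase reporter signal at the single screening dose is 50% or more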
KKLEB tox – cytotoxicity in KKLEB CF airway cells, primary screen, cytotoxicity control for CF NF-kB inhibitor project, cell-based, uHTS, fluorescence assay plates; KKLEB CF airway cells viability, ATPlite luminescence, overnight; active compounds read low; cells stimulated with P. aeruginosa culture filtrate; 360,000 tested, 0.36% active; activity change (cytotoxicity), % at 5 µM; AID 602141, 2011;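 active means corrected activity change at or below -50% at 5 µM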
HIF-2a block – HIF-2a reporter inhibitors, primary screen, luminescence, 786-0 RCC cells | 360,000 tested, 0.72% active | 786-0 RCC cells HIF-2a reporter, luciferase luminescence, overnight | inhibition, % at 18.8 µM;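 active means inhibition of the luminescence signal of 40% or more relative to plate controls, in a single-dose primary screen at 18.75 µM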
TWEAK-Fn14 inh – inhibitors of TWEAK-Fn14 signaling, primary screen, luciferase reporter cells, uHTS. 360,000 tested, 2% active. TWEAK-stimulated Fn14 reporter cells, luciferase luminescence, 8 h. inhibition, % at 10 µM; in the data active means inhibition above about 50%
CF NFkB inh – inhibitors of PAF-induced NF-kB signaling, primary screen, cell-based, GFP fluorescence, uHTS; KKLEB NF-kB-GFP reporter, GFP fluorescence overnight; 360,000 tested, 0.86% active; inhibition, % at 5 µM; AID 588850, 2011;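 active means at least 50% inhibition at 5 µM, scaled per plate between neutral and stimulator controls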;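 further: PAF is a Pseudomonas aeruginosa culture filtrate used as stimulus; plate controls were PAF-stimulated DMSO wells for no effect and unstimulated DMSO wells for full effect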
Peg3 prom inh-1 – Peg3 promoter-driven luciferase inhibitors, primary screen, cell-based, HeLa, luciferase luminescence; HeLa PEG-Prom luciferase reporter, overnight; inhibition, % at 20 µM; 360,000 tested, 1.7% active; AID 588405, 2011;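 active means inhibition of at least 50% at 20 µM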
Peg3 prom inh-2 – Peg3 promoter reporter inhibitors, retest, confirmation, cell-based, HeLa, luciferase reporter, single concentration; AID 602417, 2012; shares compounds with Peg3 prom inh-1; HeLa PEG-Prom luciferase reporter, luminescence, overnight; 1,300 tested, 84% active; inhibition, % at 20 µM;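 active means at 20 µM dose, 40% or more inhibition averaged across four replicates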
Active calls of the source: *.

For CC1(C)CC(NC(=O)c2cccc(S(=O)(=O)N(Cc3ccccc3)c3ccccc3)c2)CC(C)(C)N1 the results were TROY NFkB inh 14.0, KKLEB tox 10.2, HIF-2a block 12.6, TWEAK-Fn14 inh 12.7, CF NFkB inh 15.1, Peg3 prom inh-1 83.6* and Peg3 prom inh-2 92.0*.
`CC(=O)c1ccc(NC(=S)Nc2ccc(Br)c(Cl)c2)cc1` gave TROY NFkB inh -24.5, KKLEB tox 10.7, HIF-2a block -187.4, TWEAK-Fn14 inh -24.9, CF NFkB inh -6.1 and Peg3 prom inh-1 -51.9.
COc1ccc2sc3cccc(NCCN(C)C)c3c(=O)c2c1 was read as TROY NFkB inh -44.1, KKLEB tox -26.6, HIF-2a block -100.5, TWEAK-Fn14 inh -31.7, CF NFkB inh -13.1, Peg3 prom inh-1 96.9* and Peg3 prom inh-2 66.3*.
`O=C(CCCN1C(=O)/C(=C/c2ccccc2Cl)SC1=S)NNC(=O)c1ccc(Cl)cc1` gave TROY NFkB inh 66.3*, KKLEB tox -8.9, HIF-2a block 73.3*, TWEAK-Fn14 inh 53.3*, CF NFkB inh 4.1, Peg3 prom inh-1 63.8* and Peg3 prom inh-2 44.7*.
`CC(=O)Nc1cccc(-c2cc(NC=O)c3ncc(-c4ccc(C(C)=O)cc4)n3c2)c1` gave TROY NFkB inh 24.6, KKLEB tox -33.8, HIF-2a block -4.9, TWEAK-Fn14 inh 20.4, CF NFkB inh 27.5, Peg3 prom inh-1 54.2* and Peg3 prom inh-2 55.8*.
For Cc1ccc(NC(=S)Nc2cccc3cnccc23)cc1C the results were TROY NFkB inh 28.6, KKLEB tox -18.9, HIF-2a block -143.5, TWEAK-Fn14 inh 25.8, CF NFkB inh 36.3 and Peg3 prom inh-1 -121.7.
For COc1ccc(-c2nc3ccccc3s2)cc1O the results were TROY NFkB inh 68.0*, KKLEB tox -53.5*, HIF-2a block 40.0, TWEAK-Fn14 inh 98.8*, CF NFkB inh -9.8, Peg3 prom inh-1 55.1* and Peg3 prom inh-2 36.7.
CCOc1ccc2[nH]c3c(NCCc4ccc(OC)c(OC)c4)ncnc3c2c1 was read as TROY NFkB inh -10.9, KKLEB tox -17.0, HIF-2a block 20.2, TWEAK-Fn14 inh 3.3, CF NFkB inh -2.8, Peg3 prom inh-1 66.1* and Peg3 prom inh-2 65.5*.
For CN[C@H]1C[C@H]2c3[nH]c4ccc(-c5ccc(OC)cc5)cc4c3CCN2C(=O)[C@H]1[C@H](C)O the results were TROY NFkB inh -6.3, KKLEB tox -11.6, HIF-2a block -3.4, TWEAK-Fn14 inh 27.7, CF NFkB inh 34.6, Peg3 prom inh-1 101.2* and Peg3 prom inh-2 98.3*.
`CC(C)CCCCCCCCCCCCC(=O)NCC(=O)NC1C(O)C(O)C(Nc2ncnc3nc[nH]c23)OC1C(O)CO` (stereo not drawn) gave TROY NFkB inh 72.5*, KKLEB tox -34.4, HIF-2a block 69.4*, TWEAK-Fn14 inh 97.1*, CF NFkB inh 90.4*, Peg3 prom inh-1 99.9* and Peg3 prom inh-2 99.3*.
`CCO[C@H]1OC(C(=O)NCc2ccccc2)=C[C@@H](c2ccc3c(c2)OCO3)[C@@H]1CCCO` gave TROY NFkB inh -15.3, KKLEB tox -4.3, HIF-2a block 6.6, TWEAK-Fn14 inh -27.1, CF NFkB inh -9.6 and Peg3 prom inh-1 -3.7.
CCS(=O)(=O)Nc1cccc(-c2ccc3nnc(-c4cccnc4)n3n2)c1 was read as TROY NFkB inh 0.0, KKLEB tox 5.4, HIF-2a block 10.6, TWEAK-Fn14 inh -30.7, CF NFkB inh -96.3 and Peg3 prom inh-1 28.5.
`Cc1nc(SCC(=O)Nc2ccc(S(=O)(=O)N3CCOCC3)cc2)c2c(C)c(C)sc2n1` gave TROY NFkB inh 51.2*, KKLEB tox -25.8, HIF-2a block -3.5, TWEAK-Fn14 inh 27.5, CF NFkB inh 37.3, Peg3 prom inh-1 70.0* and Peg3 prom inh-2 39.7.
`O=C1CC(C(=O)NC2CCCCC2)C(c2ccccc2)O1` (stereo not drawn) gave TROY NFkB inh 0.3, KKLEB tox 4.1, HIF-2a block 17.7, TWEAK-Fn14 inh 1.8, CF NFkB inh 1.1 and Peg3 prom inh-1 -4.1.
Cc1cccc(N2CCN(C(=O)C3CCN(c4ncnc5c4nc4n5CCCCC4)CC3)CC2C)c1 (stereo not drawn) was read as TROY NFkB inh 52.0*, KKLEB tox -9.0, HIF-2a block 1.1, TWEAK-Fn14 inh 50.9*, CF NFkB inh -7.7, Peg3 prom inh-1 55.3* and Peg3 prom inh-2 43.1*.
COc1ccc(/C=C2/CCCC(CN(C)C)C2=O)cc1 (stereo not drawn) was read as TROY NFkB inh -1.0, KKLEB tox 2.3, HIF-2a block 14.5, TWEAK-Fn14 inh -18.5, CF NFkB inh -19.5, Peg3 prom inh-1 97.6* and Peg3 prom inh-2 99.3*.
For Cc1sc2ncnc(Sc3ccccc3C(=O)Nc3ccc(C#N)cc3)c2c1C the results were TROY NFkB inh -40.1, KKLEB tox 0.2, HIF-2a block 1.1, TWEAK-Fn14 inh -2.2, CF NFkB inh -16.6 and Peg3 prom inh-1 3.4.
`COc1ccc(-c2cc(CNC(C)=O)on2)cc1` gave TROY NFkB inh 1.3, KKLEB tox 12.2, HIF-2a block -49.7, TWEAK-Fn14 inh 1.0, CF NFkB inh -18.5 and Peg3 prom inh-1 -16.3.
For O=C(Cc1ccc(NS(=O)(=O)c2ccc(F)cc2)cc1)NCc1cccnc1 the results were TROY NFkB inh 5.9, KKLEB tox 7.5, HIF-2a block 6.6, TWEAK-Fn14 inh -1.7, CF NFkB inh -2.8 and Peg3 prom inh-1 6.3.
Cc1ccc2oc(C(=O)Nc3nonc3C)c(C)c2c1 was read as TROY NFkB inh -27.5, KKLEB tox 8.2, HIF-2a block -219.9, TWEAK-Fn14 inh -6.5, CF NFkB inh -7.8 and Peg3 prom inh-1 -402.6.
Screening COc1ccc(C(=O)CSc2nnc(CC(=O)Nc3ccccc3OC)n2C)cc1 returned TROY NFkB inh -10.2, KKLEB tox -2.2, HIF-2a block 12.6, TWEAK-Fn14 inh 9.8, CF NFkB inh 8.8 and Peg3 prom inh-1 16.1.
Screening CC(C)N(CCn1c(=S)[nH]c2ccccc2c1=O)C(C)C returned TROY NFkB inh -32.1, KKLEB tox 1.7, HIF-2a block 11.9, TWEAK-Fn14 inh 7.0, CF NFkB inh -15.2 and Peg3 prom inh-1 -1.6.
For CN1CCN(CC(=O)O)CC1 the results were TROY NFkB inh -1.4, KKLEB tox 6.9, HIF-2a block 6.1, TWEAK-Fn14 inh 10.4, CF NFkB inh -7.2 and Peg3 prom inh-1 12.2.

Screening data as filed in PubChem BioAssay.
